Source: PubChem
Compounds with a hit are over-represented: about 3.5% of the library has one in this group of screens.
TEAD-YAP inh: TEAD-YAP interaction inhibition | HEK-TIYL cells, TEAD-Gal4/YAP UAS-luciferase luminescence | inhibition, % at 9.12 µM | 640,000 tested, 1.4% active; in the data active = inhibition above about 32%;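 also: 0% = median of test compound wells and 100% = reference inhibitor wells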
FBW7 act: human FBW7 E3 ligase activation, primary screen. AlphaScreen FBW7–phospho-cyclin E peptide binding, activator screen. normalized activity (activation), % at 26.1 µM. 650,000 tested, 0.13% active; in the data active = normalized activity above about 1.9%;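 also: purified mutant Fbw7 with reduced substrate affinity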
GPR151 ag: activates the human receptor GPR151. activation, % at 11.2 µM. PathHunter beta-arrestin GPR151 cells, luminescence. AID 1508602. 650,000 tested, 1% active. Q8TDV0; in the data active = activation above about 4.9%;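 also: 0% = median of compound wells and 100% = cells with positive control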
MITF primary: blocks human microphthalmia-associated transcription factor | AlphaScreen MITF homodimerization, bead proximity signal | inhibition, % at 2.6 µM | 650,000 tested, 0.91% active | AID 1259374; in the data active = inhibition above about 50%;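 also: 0% = vehicle wells with protein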
* marks the source's active call; other numbers are inactive results; . = no result shown; ! = repeats disagree.

SMILES	TEAD-YAP inh	FBW7 act	GPR151 ag	MITF primary
COc1ccc(Oc2nc3c(C)cccn3c(=O)c2/C=C(\C#N)C(=O)N2CCCCC2)cc1	4.2	-0.1	0.8	5.9
CCCNc1ccc2ncc(-c3ccc(O)cc3)n2n1	77.2*	0.0	-0.6	-27.1
CSc1ccc(CN(CCO)Cc2ccccc2)cc1	12.7	0.8	1.6	34.8
Cc1cccc(C(=O)Nc2c(C(=O)N3CCN(C)CC3)cnn2-c2ccccc2)c1	11.2	2.3*	-0.7	14.0
Cc1cccc(NC(c2ccncc2)c2ccc3cccnc3c2O)n1 (centres undefined)	68.2*	0.0	-1.4	113.4*
O=C(CSc1nnc(-c2cccc([N+](=O)[O-])c2)n1-c1ccccc1)Nc1nccs1	44.4*	-0.1	0.2	-8.0
OC(COc1ccc(Cl)cc1)CN1C2=NCCN2c2ccccc21 (centres undefined)	40.0*	0.5	-0.7	11.0
COc1cc(C(=O)N2CCN(C(=O)c3ccccc3)CC2)cc(OC)c1OC	-7.3	-0.1	-0.4	1.7
O=c1c(-c2ccc(O)cc2)coc2cc(O)ccc12	73.2*!	0.3	-1.8	18.9
COc1ccc(C2CNC(=O)C2)cc1OC1CCCC1 (centres undefined)	33.1*!	-0.1	-1.3	3.5
COC(=O)c1ccc(Nc2nc(NCc3ccco3)c3ccccc3n2)cc1	74.7*	-0.1	-6.3	-11.6
CCCC(=O)Nc1nn2c(CCC)nnc2s1	-3.7	0.0	-0.1	-0.1
COc1cccc2sc(N3CCOCC3)nc12	-32.9	2.0*	0.0	15.7
COc1ccc(S(=O)(=O)N2CCCC(C(=O)c3ccc4ccccc4c3)C2)cc1 (centres undefined)	0.5	-0.1	1.4	-3.4
Cc1ccc(NS(=O)(=O)c2ccc(-n3cccn3)cc2)cc1C	2.0	-0.1	3.3	1.6
COc1ccc(CNC(=O)C(=O)NCc2ccccn2)cc1	0.0	0.7	1.7	0.7
Cc1ccc(-c2nn(CN3CCCc4ccccc43)c(=S)n2-c2ccccc2)cc1	48.7*	0.0	0.9	14.1
CCN1CCN(c2ncnc3sc(C(=O)Nc4c(F)cccc4F)c(C)c23)CC1	-15.3	-0.1	0.2	-5.0
COc1ccc(-n2nc(C(=O)c3ccccc3)c(C(F)(F)F)cc2=O)cn1	49.1*	-0.1	1.8	-2.0
Cc1nc(C)n(-c2ccc(Nc3nccc(-c4cc(F)cc(N5CCCC5)c4)n3)cc2)n1	1.0	0.0	-0.1	-2.6
COCCNC(=O)/C(C#N)=C/c1ccc(OCc2ccc(F)cc2)c(Br)c1	-16.0	0.0	4.5	7.1
COc1cc2nc(CN3CCCC(C(=O)N4CCOCC4)C3)nc(N)c2cc1OC (centres undefined)	8.7	-0.2	-0.8	2.4
COc1ccc2c(CNCCc3cccs3)c(C(=O)O)n(Cc3ccc(C)cc3)c2c1	1.3	0.5	-0.7	15.7
Cc1ccc[n+](C(C)C(=O)c2ccc(-c3ccccc3)cc2)c1 (centres undefined)	65.5*	-0.1	0.0	-10.4
Cc1cc(NCc2cccc(C(F)(F)F)c2)nc(N2CCCC2CO)n1 (centres undefined)	41.8*	0.2	3.4	-0.4
SMILES	TEAD-YAP inh	FBW7 act	GPR151 ag	MITF primary
O=C(NCc1cccnc1)c1cccc(OC2CCN(CC3CC=CCC3)CC2)c1 (centres undefined)	0.6	0.1	2.6	-0.1
COc1ccc(CCC(C)NCCCn2ccnc2)cc1 (centres undefined)	4.0	0.2	-0.7	42.7
CC(C)CCNC(=O)c1c(O)c2cccc3c2n(c1=O)CCC3	-10.4	0.1	-0.4	1.4
Cc1ccc2nc(-c3cc4ccccc4oc3=N)[nH]c2c1	93.3*	0.0	-7.3	-28.2
Cc1cc(C(=O)COC(=O)C2=COCCO2)c(C)n1Cc1cccs1	61.6*	-0.1	-3.8	-2.2
COc1ccc(CCNc2nc(C)nc3sc(C)c(C)c23)cc1OC	36.8*	0.1	0.4	2.2
c1cc(Nc2ccnc(Nc3ccc(N4CCOCC4)cc3)n2)c2ccncc2c1	8.2	2.6*	-0.5	-12.1
CN(C)CCNC(=O)c1ccc(-c2ccccc2)cc1	35.0*	0.4	-2.1	3.2
COc1ccc(-c2nc(CCNS(=O)(=O)c3cc(OC)ccc3OC)cs2)cc1	-1.9	0.3	-0.6	6.5
CCN1C(=O)/C(=C/c2ccc(C(=O)OC)cc2)NC1=S	0.9	0.0	-1.0	7.1
CCOC(=O)C1Nc2c(ccc(C(=O)O)c2C)C2C=CCC12 (centres undefined)	12.7	-1.2	0.6	65.5*
COc1cccc(CN2CCN(C(=O)c3cccc(Cl)c3)CC2)c1OC	-5.6	-0.3	0.0	44.9
CCCN(C(=O)C1CCC1)c1nnc(-c2ccc(OCC)cc2)s1	-1.8	0.3	0.6	11.7
CCOc1ccc(C(=O)N2CCCC2C(=O)O)cc1 (centres undefined)	1.0	0.4	-0.4	-0.1
